In PubChem BioAssay AID463190 (Sanford-Burnham Center for Chemical Genomics, 2010):
The campaign covered roughly 330,000 compounds. About 7,300 (2.2%) were called active. Only a selection was taken, and actives are over-represented in it overall. A number with no mark means an inactive call.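 The calls were made as follows: active = inhibition of at least 40%; inactive = the rest.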

experiment: growth inhibition of tim10-1 ts yeast – luminescence, uHTS, primary screen (AID 463190);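 also: mutant grown at 25 °C; 0% = DMSO wells with yeast and 100% = wells holding no yeast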; settings: S. cerevisiae tim10-1 ts strain growth, BacTiter-Glo, 24 h; at 20 µM; active compounds read high

| SMILES | inhibition |
| --- | --- |
| Cc1cccc(N(C)C(=O)CN2C(=O)COc3ccc(S(=O)(=O)N4CCCCCC4)cc32)c1 | 25.2% |
| CC(C)CCNC(=O)c1ccc2c(Cl)c3c(nc2c1)CCC3 | 41% (active) |
| Cc1ccc(COC(=O)CN2C(=O)NC3(CCCC3)C2=O)cc1 | 23.6% |
| CCOc1ccccc1N1CCN(C(=O)c2ccc3[nH]c(C)c(C)c3c2)CC1 | 48.8% (active) |
| c1ccc(-c2nnc3n2NC(c2ccc4c(c2)OCO4)S3)cc1 (configuration not stated) | 51.2% (active) |
| COC(=O)c1ccccc1NC(=O)C1CC(=O)N(c2ccc(OC)cc2)C1 (configuration not stated) | 3.6% |
| CCCCNC(=S)N/N=C1\CCCCc2ccccc21 | 47.7% (active) |
| COc1ccc(C2C(C(=O)Nc3ccccc3OC)=C(C)Nc3nnnn32)c(OC)c1 (configuration not stated) | 0.795% |
| COc1ccc(-c2cn[nH]c2-c2ccc(OC)cc2)cc1 | 38.8% |
| O=S(=O)(O)CCN1CCOCC1 | 6.54% |
| COc1ccc2c(c1)c(C(=O)N/N=C/c1cccs1)c(C)n2C | 44.8% (active) |
| Cc1ccc(NC(=O)NC(=O)N(C2CCCCC2)S(=O)(=O)c2ccccc2)cc1 | 13.6% |
| S=c1[nH]c2ccccc2c2ccccc12 | 40.1% (active) |
| COCCN(C(=O)C(C)C)c1nnc(-c2ccc(C(C)(C)C)cc2)s1 | 38.1% |
| COc1ccc(NC(=S)N2N=CCC2c2ccccc2)cc1 (configuration not stated) | 40.3% (active) |
| COc1ccc(NC(=O)CCNC(=O)Cn2cnc3sc4c(c3c2=O)CCCC4)cc1OC | -10.3% |
| COCc1cc(=O)[nH]c(-c2ccc(C(F)(F)F)cc2)n1 | -4.56% |
| O=C(CCCC(=O)N1CCN(c2cccc(Cl)c2)CC1)c1ccccc1 | 29.5% |
| Oc1c(CN2CCCC2)cc(COCc2ccccc2)c2cccnc12 | 14.6% |
| CC1CCCN(C(=O)c2ccc3c(c2)C(=O)N(CCC2=CCCCC2)C3=O)C1 (configuration not stated) | 24.8% |
| O=C1c2ccccc2C(=O)c2c1cccc2N1CCN(Cc2ccccc2)CC1 | 49.4% (active) |

| SMILES | inhibition |
| --- | --- |
| O=C(NCc1ccccc1Cl)C1CCCO1 (configuration not stated) | 0.911% |
| COC(=O)c1ccc(COc2ccc(/C=C/C(=O)c3ccc(OC)c(CSCC(=O)O)c3)cc2OC)cc1 | 29.5% |
| COc1ccc(CCOC(=O)CNC(=O)c2ccc(Cl)cc2Cl)cc1 | 18.1% |
| O=C(COC(=O)c1ccc(F)cc1)NCCCc1ccccc1 | 24.1% |
| Cc1cccc(NC(=S)N2CCC(c3nc4ccccc4s3)CC2)c1 | 47% (active) |
| COCCNC(=S)N(CCc1c(C)[nH]c2ccc(C)cc12)Cc1cccnc1 | 11.6% |
| CCOC(=O)c1c(CN(C)C)n(-c2ccccc2)c2cc(Br)c(O)cc12 | 10.1% |
| Clc1ccc(Nc2nc(-c3cccs3)cs2)nc1 | 45.1% (active) |
| O=C(CCn1nnnc1CN1CCOCC1)N1CCC(c2ccccc2Cl)C1 (configuration not stated) | 15.3% |
| COc1ccc(-n2cnc3cc(NCc4ccco4)ccc32)cc1 | 22% |
| O=C(NCc1ccc2c(c1)OCO2)C(=O)NCC1OCCN1S(=O)(=O)c1ccc(F)cc1 (configuration not stated) | -2.49% |
| S=C(NCC1COc2ccccc2O1)Nc1ccc(Br)cc1 (configuration not stated) | 7.9% |
| Cc1cnc(CN(C)C(=O)CC2C(=O)NCCN2Cc2cccc(F)c2F)[nH]1 (configuration not stated) | 0.623% |
| CC(Nc1ccccc1)c1cccnc1 (configuration not stated) | -3.38% |
| Cc1cc(F)ccc1NC(=O)C(C)n1c2ccccc2c2nc(=O)cc(C)n21 (configuration not stated) | 13.9% |
| COc1cc(Cl)ccc1OCc1cc(C(=O)N(C)CCc2c(C)n[nH]c2C)no1 | 7.82% |
| C/C(=N\N1CCN(Cc2ccc(C)cc2)CC1)c1ccco1 | -7.59% |
| Cc1ccc(S(=O)(=O)Nc2ccc3ncccc3c2)cc1 | 18.6% |
| O=C1COc2ccc(C(=O)COC(=O)c3cccnc3Cl)cc2N1 | -6.62% |
| CCCCCCC(=O)Nc1nc(C)c(-c2csc(Nc3cc(Cl)ccc3OC)n2)s1 | 3.74% |
| Cc1cc2c(=O)n(C)c(SCC(=O)c3cc4ccccc4o3)nc2s1 | 29.9% |

| SMILES | inhibition |
| --- | --- |
| COc1ccc2nc(C)cc(Nc3cccc(C(=O)O)c3)c2c1 | -1.42% |
| CN1CCN(c2cc(=O)n(-c3ccc(Cl)cc3)c(=O)[nH]2)CC1 | -20.5% |
| CC(C)CC(=O)NC(=S)Nc1cc(C(=O)O)ccc1Cl | -9% |
| COc1cc(C(=O)N(C)Cc2cccc(OC)c2OC)ccc1OCC(=O)Nc1cccc(C(F)(F)F)c1 | 20.8% |
| CCCCCCSc1nsc(N)n1 | 26.2% |
| CC(=O)Oc1c(C(=O)c2nnc(C)o2)c(=O)n(Cc2ccccc2)c2ccccc12 | 7.1% |
| CC(Cc1cccs1)NC(=O)c1cccc(Cl)c1 (configuration not stated) | 21.4% |
| CCC(C(=O)N1CCN(S(=O)(=O)c2sc(C(=O)O)c(C)c2C(=O)O)CC1)c1ccccc1 (configuration not stated) | -6.62% |
| O=C1C(Cc2ccc(O)cc2)NC(=S)N1Cc1ccccc1 (configuration not stated) | -2.4% |
| S=C(NCc1cccnc1)Nc1ccc(Cl)cc1Cl | 15% |
| COc1ccccc1C1SCCN1C(=O)c1ccc([N+](=O)[O-])cc1 (configuration not stated) | 41.9% (active) |
| COc1ccc([N+](=O)[O-])cc1NC(=O)CCc1ccccc1 | 27.1% |
| Cc1nn(C)c(C)c1NS(=O)(=O)c1ccc(OC(F)(F)F)cc1 | -1.38% |
| O=C(NNc1c2ccccc2nc2ccccc12)c1cc2ccccc2cc1O | 48.9% (active) |
| S=c1[nH]nc(COc2ccccc2)n1-c1ccccc1 | 21.4% |
| CC(C)CNC(=S)Nc1ccc(F)cc1 | 0.34% |
| COc1ccc(C(=O)c2c3ccc([N+](=O)[O-])cc3[n+]([O-])n2CCCN)cc1 | 1.86% |
| COc1ccc(Nc2nc(N)nc(CSC(=S)N3CCC(C)CC3)n2)cc1 | 46.2% (active) |
| COC1=C(N2CCOCC2)C(=O)c2ccccc2C1=O | 9.96% |
| CC(=NCc1ccco1)C1=C(O)c2ccccc2C1=O | 34.3% |
